Laboratory results taken from PubChem BioAssay AID1259374 (The Scripps Research Institute Molecular Screening Center, 2018).
The campaign covered roughly 650,000 compounds. About 5,900 (0.91%) were called active. The sample as a whole holds a higher share of actives than the screen did. A number with no mark means an inactive call. No stated cut-off is given here; in the data, active means inhibition above about 50%; inactive means the rest.

These compounds were tested against Microphthalmia-associated transcription factor (Homo sapiens) (UniProt O75030) (assay: MITF inhibitors, primary screen, biochemical, AlphaScreen, human (AID 1259374;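 further: 0% = vehicle wells with protein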)). Conditions: AlphaScreen MITF homodimerization, bead proximity signal; at 2.6 µM; hits give high values.
Sequence of Microphthalmia-associated transcription factor (Homo sapiens) (O75030 whole entry, looked up): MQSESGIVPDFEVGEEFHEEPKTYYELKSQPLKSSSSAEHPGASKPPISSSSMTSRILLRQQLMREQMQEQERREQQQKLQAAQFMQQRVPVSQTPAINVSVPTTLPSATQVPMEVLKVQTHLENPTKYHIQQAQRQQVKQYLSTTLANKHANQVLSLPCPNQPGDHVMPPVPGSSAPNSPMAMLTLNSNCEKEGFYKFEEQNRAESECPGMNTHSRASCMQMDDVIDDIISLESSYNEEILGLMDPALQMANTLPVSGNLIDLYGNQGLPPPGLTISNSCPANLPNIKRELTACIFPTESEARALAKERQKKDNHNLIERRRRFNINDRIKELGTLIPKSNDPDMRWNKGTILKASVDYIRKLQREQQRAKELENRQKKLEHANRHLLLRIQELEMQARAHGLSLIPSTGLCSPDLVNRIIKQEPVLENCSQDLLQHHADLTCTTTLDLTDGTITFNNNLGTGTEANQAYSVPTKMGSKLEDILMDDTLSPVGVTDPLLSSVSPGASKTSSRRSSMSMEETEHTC

SMILES	inhibition
Cc1cc(SCC(=O)N2CCOCC2)nc2ccccc12	14.6%
Cc1cc(S(=O)(=O)Nc2ccc3c(c2)OCCO3)ccc1-n1cnnn1	53% (active)
OCCC1CN(Cc2ccc(F)c(F)c2)CCN1C1CCCC1 (stereo not given)	-7.36%
CC(C(=O)O)N1C(=O)S/C(=C\c2ccccc2)C1=O (stereo not given)	8.38%
CC(=O)Nc1ccc(OCC(O)CN2CCN(c3cccc(C(F)(F)F)c3)CC2)cc1 (stereo not given)	10.8%
O=C(O)CCCCCNC(=O)/C(=C\c1ccco1)NC(=O)c1ccccc1	52.3% (active)
COc1ccc(C2=N/C(=C\c3ccco3)C(=O)O2)cc1OC	14.6%
COc1cccc(C2C(C(=O)OC(C)C)=C(C)NC3=C2C(=O)CC(c2ccc(Cl)cc2)C3)c1OC (stereo not given)	-2.22%
CCOc1ccc(Cl)cc1/C=C1/SC(=S)N(CCC(=O)O)C1=O	-26.2%
CCN1CCN(S(=O)(=O)c2ccc(Br)c(OC)c2)CC1	-5.44%
FC(F)(F)c1cc(-c2cnc3c(NCc4cccnc4)nccn23)cc(C(F)(F)F)c1	-11.6%
O=C(Nc1ccc(N2CCC(NCc3ccc4c(c3)OCO4)CC2)cc1)C1CCCC1	-10.3%
COc1ccccc1/C=C1\SC(=S)N(CCC(=O)Nc2nc(C)cs2)C1=O	13.4%
Nc1nccc(-c2ccc3nc(C4COc5ccc(Br)cc5C4)[nH]c3c2)n1 (stereo not given)	8.16%
Cc1ccc(N2CCN(Cc3cccnc3)CC2)cc1	9.13%
Cc1csc(-c2cnc3ccc(NCCc4cccnc4)nn23)c1	-21.5%
O=CN1CCN(Cc2ccccc2Cl)CC1	3.26%
COc1ccc(-c2nc(N)c3[nH]cnc3n2)cc1	-0.37%
O=C1OCCN1c1ccc(Nc2nccc(-c3cc(N4CCOCC4)cc([N+](=O)[O-])c3)n2)cc1	0.11%
CC1CCN(S(=O)(=O)c2ccc(Cl)c(C(=O)Nc3ccccc3[N+](=O)[O-])c2)CC1	51% (active)
CC(C)N1CCN(C(=O)CC2(c3ccccc3)CC(=O)N(CCc3ccccn3)C2=O)CC1 (stereo not given)	18.7%
CCC(C)(C)C(=O)N1CCN(Cc2ccc3c(c2)OCO3)CC1	9.89%
O=C(CSc1ncnc2nc[nH]c12)c1ccc(O)c(O)c1	82.1% (active)
COc1cc(N2CCOCC2)ccc1Nc1cc(Nc2ccccc2C(N)=O)ccn1	21.1%

SMILES	inhibition
Cc1nc(Nc2ccncc2)cc(-c2ccc(F)cc2)n1	0.1%
COC(=O)C1(C)NC(c2ccccc2OC)C2C(=O)N(c3ccccc3)C(=O)C21 (stereo not given)	17.7%
Cc1ccc(/C=C2\SC(=S)N(C(C)C(=O)O)C2=O)o1 (stereo not given)	69.4% (active)
COCCn1c(SCC(=O)Nc2c(C)cc(C)cc2C)nc2c(c1=O)SCC2	1.88%
O=C1NC(=S)N(c2ccccc2)C(=O)/C1=C/c1ccc(N2CCCC2)o1	1.33%
Cc1nn(C)c(C)c1NC(=O)Cn1nc2n(Cc3ccc(F)cc3)c3ccccc3n2c1=O	12.6%
COC(=O)c1ccccc1NC1=C/C(=N/S(=O)(=O)c2ccccc2)c2ccccc2C1=O	23.4%
O=c1cc(CNc2ccc(S(=O)(=O)N3CCCC3)cc2)c2cc3c(cc2o1)CCC3	10.1%
COCCNC(=O)Nc1ccc2nc(-c3ccco3)c(-c3ccco3)nc2c1	87.1% (active)
CCS(=O)(=O)N1CCN(c2cccc(Cl)c2)CC1	-3.13%
O=S(=O)(c1ccc(C2Nc3ccc(Cl)cc3C3C=CCC32)cc1)N1CCOCC1 (stereo not given)	-9.39%
CCOC(=O)c1sc(NC(=O)c2ccc(S(=O)(=O)N3CCc4ccccc43)cc2)nc1-c1ccccc1	15.2%
Cc1nc2sccn2c1CN1CCC(C2(Cc3ccccc3)NC(=O)NC2=O)CC1 (stereo not given)	-18.4%
CC(C)C[C@@H]1NC(=O)[C@@H]2C[C@H](NC(=O)Nc3c(Cl)cccc3Cl)CN2C1=O	2.93%
COCCN1C(=O)/C(=C/c2cc(OC)c(O)c([N+](=O)[O-])c2)SC1=S	14.8%
CC1CCCC(N2CCN(Cc3ccccc3Cl)CC2)C1 (stereo not given)	63.2% (active)
CC(=O)Oc1cccc(N2C(=O)c3cccnc3C2=O)c1	38.1%
CN(C)CCN(C)Cc1c(F)cccc1Cl	49.6%
O=C(Nc1cncc(-c2ccncc2)c1)C1COc2ccccc2O1 (stereo not given)	17.1%
O=C(Oc1cccc(OC(=O)c2ccccc2)c1)c1ccccc1	-0.91%
c1ccc(Oc2cccc(OCCCCn3cncn3)c2)cc1	73.8% (active)
Cc1noc(C)c1S(=O)(=O)N1CCN(Cc2nc3ccccc3n2C)CC1	8.13%
CC(C)[C@@H](C(=O)OCC(=O)Nc1cccnc1Cl)N1C(=O)c2ccccc2C1=O	-1.46%
O=C(Cc1ccccc1)NC(c1ccc(Cl)cc1)c1ccc2cccnc2c1O (stereo not given)	-1.99%

SMILES	inhibition
O=C1N=C(N2CCCC2)S/C1=C/c1ccc(-c2ccccc2[N+](=O)[O-])o1	18.4%
O=C(CNC1CCCC1)Nc1ccc(N2CCCC2)cc1	6.86%
O=C(c1ccccc1)c1ccc(OCC(O)CNCC2CCCO2)cc1 (stereo not given)	12.1%
COCCCNC(=O)Nc1ccc(Cl)c(Cl)c1	9.41%
COc1ccc2[nH]c3c(c2c1)CCOC31CCN(C(=O)CC2(CC(=O)O)CCCC2)CC1	-10.7%
Oc1ccc(/C=N/Nc2ccccc2Cl)c(O)c1O	56.2% (active)
CC1CCC2C(=O)N(c3cccc(Cl)c3)C(=O)C2C1 (stereo not given)	8.52%
COc1ccccc1CN1CC(C)OC(C)C1 (stereo not given)	82.9% (active)
COC(=O)c1ccccc1NC(=O)c1cc2c(=O)oc3ccccc3c2s1	-9.64%
Cc1nn(C(=O)N2CCOCC2)c(C)c1Br	13.6%
CCOc1cccc(CN2CCCCC2)c1O	12.8%
Cc1cccc(N2C(=O)NC(=O)/C(=C\c3ccc(I)o3)C2=O)c1C	57.8% (active)
c1ccc(C(Sc2nnc(COc3ccc(C4CCCCC4)cc3)n2-c2ccccc2)c2ccccc2)cc1	15.4%
O=C(CCS(=O)(=O)c1cccc2nonc12)N1CCCC1	11.4%
CC1CCC2C(=O)N(c3ccc(I)cc3)C(=O)C2C1 (stereo not given)	51.1% (active)
CCOC(=O)c1sc2nc(SCC(=O)N3CCCC3)n(Cc3ccc(C)cc3)c(=O)c2c1C	-3.14%
O=C1OC(c2ccccc2Cl)=N/C1=C\c1ccccc1[N+](=O)[O-]	-1.22%
CN(Cc1ccccc1)C(=O)CCC1CCN(C(=O)CCc2ccccn2)CC1	-1.89%
CCOC(=O)C1CCN(c2nc(-c3cccc(C)c3)nc3ccccc23)CC1	0.58%
c1cc2c(cc1CN1CCN(C3CCCCC3)CC1)OCO2	60.9% (active)
CC1CN(C(=O)COC(=O)/C=C/c2ccco2)CC(C)O1 (stereo not given)	16.4%
CN(C)c1cccc(Nc2nccc(Nc3ccccc3)n2)c1	-2.6%
O=C1c2ccccc2C(=O)c2c1cccc2S(=O)(=O)N1CCCC1	10.2%
Cc1ccc(-c2noc(CN(C(C)C)S(=O)(=O)c3ccc(F)cc3)n2)cc1	-1.65%

SMILES	inhibition
Cc1ccc(C(=O)Nc2cccc(C(=O)N/N=C/c3ccc(C#N)cc3)c2)cc1	2.24%
c1ccc2cc(OCCOCCN3CCOCC3)ccc2c1	12.8%
COc1cccc(CN2CCN(C(=O)c3ccccc3F)CC2)c1	56.7% (active)
COc1cccc(CCNC(=O)CC2C(=O)NCCN2Cc2cccc(C(F)(F)F)c2)c1 (stereo not given)	10.1%
O=C1c2ccccc2-c2ccc(-c3nc(-c4ccccc4)[nH]c3-c3ccccc3)cc21	-1.27%
CCOC(=O)CSC1=Nc2ccccc2C2=NC(C(C)C)C(=O)N12 (stereo not given)	1.69%
COC(=O)c1ccc(NC(=O)/C(=C\c2ccco2)NC(=O)c2ccccc2Cl)cc1	-0.56%
Cc1cc(C)c(NC(=O)CNC(C)(C)C)c(C)c1	-3.53%
Cc1n[nH]c(=O)nc1N/N=C/c1cccs1	86.2% (active)
CC(C)NC(=O)Nc1ccc(CN2CCN(C)CC2)cc1	-5.21%
O=C(COc1ccccc1)Nc1ccc(N2CCC(NCCc3cccs3)CC2)cc1	8.32%
COc1ccc(-n2nc(C(=O)N3CCC(C(N)=O)CC3)c3ccccc3c2=O)c(OC)c1	11.6%
COc1ccccc1-c1nnc(SCCN2CCOCC2)n1C	0.66%
CCCS(=O)(=O)N1CCN(C(=O)c2cccs2)CC1	16.3%
CC1(C)CC(=O)C2=C(C1)N(c1cccc(Cl)c1Cl)C1=C(C(=O)CC(C)(C)C1)C2c1ccc(F)c(Br)c1	-2.02%
CSc1nnc(SCc2nc3sc(C(=O)O)c(C)c3c(=O)[nH]2)s1	55.8% (active)
O=C(CSc1cn(Cc2cccc(F)c2)c2ccccc12)Nc1ccccc1	-4.78%
CCOc1cccc(/C=N/NC(=S)NCCN2CCOCC2)c1O	63.2% (active)
Cc1nnc(NC(=O)CSc2nc(C3CCCCC3)nc3ccccc23)s1	-12.8%
CCOC(=O)C1C(=O)C=C(c2ccc(F)cc2)CC1c1cccs1 (stereo not given)	-5.44%
Cc1ccccc1N1C(=O)NC(=O)/C(=C\c2ccoc2)C1=O	52.5% (active)
COC(=O)c1ccccc1NC(=O)CC1Nc2cc(C)c(C)cc2NC1=O (stereo not given)	6.95%
Cc1cccc(Nc2nc(=O)[nH]nc2C)c1	13.2%
